Assay results reported in PubChem BioAssay AID1159580 (chemical genetic matrix, 2015).
Out of some 5,500 compounds screened, about 2,000 (36%) were called active. Another 18% or so got no clear call; they are omitted. Cut-off read from the data, not from the text of the source: active = normalized growth mostly below about 0.91 (no sharp cut-off); inconclusive = no clear call, values can overlap the other calls; inactive = mostly above about 0.92. Some of the results follow.

Assay: chemical genetic growth profiling, strain panel (AID 1159580);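 note: tested at 20 µM; growth read once vehicle control cultures reached saturation at 30 °C; 1 = growth at the plate median or of vehicle wells; lower values mean less growth of the strain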
Details: growth OD

Measured: normalized growth

C/C=C(\C)C(=O)O[C@H]1C[C@@H](OC(C)=O)[C@@]2(C(=O)OC)CO[C@@H]3C2[C@]12CO[C@](O)(C(=O)OC)[C@H]2[C@](C)(C12O[C@@]1(C)[C@H]1C[C@@H]2OC2OC=C[C@@]21O)[C@@H]3O (some centres not stated)
inactive: S. cerevisiae deletion strains, locus YJR075W, strain HOC1, active compounds read low 0.998 | S. cerevisiae deletion strains, locus YKL009W, strain mrt4, active compounds read low 0.996 | S. cerevisiae deletion strains, locus YKL068W, active compounds read low 0.987 | S. cerevisiae deletion strains, locus YKL085W, strain MDH1 (second series), active compounds read low 0.998 | S. cerevisiae deletion strains, locus YKL085W, strain MDH1, active compounds read low 0.998 | S. cerevisiae deletion strains, locus YKL160W, strain elf1, active compounds read low 0.954 | S. cerevisiae deletion strains, locus YKL190W, strain CNB1, active compounds read low 0.997 | S. cerevisiae deletion strains, locus YKR001C, strain vps1, active compounds read low 0.988 | S. cerevisiae deletion strains, locus YKR026C, strain gcn3, active compounds read low 0.992 | S. cerevisiae deletion strains, locus YKR091W, strain srl3, active compounds read low 0.964 | S. cerevisiae deletion strains, locus YLL001W, strain dnm1, active compounds read low 0.965 | S. cerevisiae deletion strains, locus YLL026W, active compounds read low 0.978 | S. cerevisiae deletion strains, locus YLL041C, strain sdh2, active compounds read low 0.975 | S. cerevisiae deletion strains, locus YLR027C, strain aat2, active compounds read low 0.991 | S. cerevisiae deletion strains, locus YLR039C, strain RIC1, active compounds read low 1.04 | S. cerevisiae deletion strains, locus YLR058C, strain SHM2, active compounds read low 0.982 | S. cerevisiae deletion strains, locus YLR102C, strain apc9, active compounds read low 0.979 | S. cerevisiae deletion strains, locus YLR113W, strain HOG1, active compounds read low 1.02 | S. cerevisiae deletion strains, locus YLR221C, strain rsa3, active compounds read low 0.999 | S. cerevisiae deletion strains, locus YLR258W, strain gsy2, active compounds read low 0.969 | S. cerevisiae deletion strains, locus YLR262C, strain YPT6 (second series), active compounds read low 0.968 | S. cerevisiae deletion strains, locus YLR262C, strain YPT6, active compounds read low 1.03 | S. cerevisiae deletion strains, locus YLR268W, strain sec22, active compounds read low 0.913 | S. cerevisiae deletion strains, locus YLR320W, strain mms22, active compounds read low 0.992 | S. cerevisiae deletion strains, locus YLR330W, strain CHS5, active compounds read low 0.996 | S. cerevisiae deletion strains, locus YLR342W, strain FKS1 (second series), active compounds read low 1.05 | S. cerevisiae deletion strains, locus YLR342W, strain FKS1, active compounds read low 0.983 | S. cerevisiae deletion strains, locus YLR357W, strain rsc2, active compounds read low 0.978 | S. cerevisiae deletion strains, locus YLR370C, strain arc18, active compounds read low 0.987 | S. cerevisiae deletion strains, locus YLR371W, strain rom2, active compounds read low 0.971 | S. cerevisiae deletion strains, locus YLR384C, strain iki3, active compounds read low 0.976 | S. cerevisiae deletion strains, locus YLR418C, strain cdc73, active compounds read low 1 | S. cerevisiae deletion strains, locus YML016C, strain PPZ1, active compounds read low 0.985 | S. cerevisiae deletion strains, locus YML032C, strain rad52, active compounds read low 0.957 | S. cerevisiae deletion strains, locus YML120C, strain ndi1, active compounds read low 0.979 | S. cerevisiae deletion strains, locus YML124C, strain tub3, active compounds read low 0.99 | S. cerevisiae deletion strains, locus YMR058W, strain fet3, active compounds read low 0.973 | S. cerevisiae deletion strains, locus YMR078C, strain ctf18, active compounds read low 0.963 | S. cerevisiae deletion strains, locus YMR125W, strain sto1, active compounds read low 0.958 | S. cerevisiae deletion strains, locus YMR129W, active compounds read low 0.991 | S. cerevisiae deletion strains, locus YMR205C, strain PFK2, active compounds read low 0.984 | S. cerevisiae deletion strains, locus YMR223W, strain ubp8, active compounds read low 0.998 | S. cerevisiae deletion strains, locus YMR231W, strain pep5, active compounds read low 0.968 | S. cerevisiae deletion strains, locus YMR263W, strain SAP30, active compounds read low 0.987 | S. cerevisiae deletion strains, locus YMR307W, strain GAS1, active compounds read low 0.987 | S. cerevisiae deletion strains, locus YNL067W, strain RPL9B, active compounds read low 0.979 | S. cerevisiae deletion strains, locus YNL071W, strain lat1, active compounds read low 0.983 | S. cerevisiae deletion strains, locus YNL128W, strain TEP1, active compounds read low 0.993 | S. cerevisiae deletion strains, locus YNL153C, strain GIM3, active compounds read low 0.988 | S. cerevisiae deletion strains, locus YNL183C, strain NPR1, active compounds read low 0.972 | S. cerevisiae deletion strains, locus YNL209W, strain ssb2, active compounds read low 0.989 | S. cerevisiae deletion strains, locus YNL233W, strain BNI4, active compounds read low 0.98 | S. cerevisiae deletion strains, locus YNL248C, strain rpa49, active compounds read low 0.967 | S. cerevisiae deletion strains, locus YNL250W, strain rad50, active compounds read low 0.981 | S. cerevisiae deletion strains, locus YNL271C, strain bni1, active compounds read low 0.97 | S. cerevisiae deletion strains, locus YNL298W, strain CLA4, active compounds read low 0.968 | S. cerevisiae deletion strains, locus YNL307C, strain MCK1, active compounds read low 0.983 | S. cerevisiae deletion strains, locus YNL322C, strain KRE1 (second series), active compounds read low 0.977 | S. cerevisiae deletion strains, locus YNL322C, strain KRE1, active compounds read low 0.995 | S. cerevisiae deletion strains, locus YNR049C, strain mso1, active compounds read low 0.976 | S. cerevisiae deletion strains, locus YNR052C, strain pop2, active compounds read low 0.973 | S. cerevisiae deletion strains, locus YOL006C, strain TOP1, active compounds read low 0.926 | S. cerevisiae deletion strains, locus YOL012C, strain htz1 0.809 | S. cerevisiae deletion strains, locus YOL147C, strain pex11, active compounds read low 0.981 | S. cerevisiae deletion strains, locus YOR001W, strain rrp6, active compounds read low 0.995 | S. cerevisiae deletion strains, locus YOR061W, strain CKA2, active compounds read low 0.989 | S. cerevisiae deletion strains, locus YOR069W, strain VPS5, active compounds read low 0.982 | S. cerevisiae deletion strains, locus YOR070C, strain gyp1, active compounds read low 1 | S. cerevisiae deletion strains, locus YOR080W, strain dia2, active compounds read low 0.991 | S. cerevisiae deletion strains, locus YOR083W, strain WHI5, active compounds read low 0.968 | S. cerevisiae deletion strains, locus YOR106W, strain vam3, active compounds read low 0.938 | S. cerevisiae deletion strains, locus YOR136W, strain idh2, active compounds read low 0.974 | S. cerevisiae deletion strains, locus YOR144C, strain elg1, active compounds read low 0.973 | S. cerevisiae deletion strains, locus YOR184W, strain ser1, active compounds read low 0.967 | S. cerevisiae deletion strains, locus YOR231W, strain MKK1, active compounds read low 0.989 | S. cerevisiae deletion strains, locus YOR265W, strain rbl2, active compounds read low 0.984 | S. cerevisiae deletion strains, locus YOR270C, strain vph1, active compounds read low 0.93 | S. cerevisiae deletion strains, locus YOR290C, strain snf2, active compounds read low 0.946 | S. cerevisiae deletion strains, locus YOR316C, strain cot1, active compounds read low 0.977 | S. cerevisiae deletion strains, locus YPL051W, strain arl3, active compounds read low 0.98 | S. cerevisiae deletion strains, locus YPL055C, strain LGE1, active compounds read low 1.01 | S. cerevisiae deletion strains, locus YPL078C, strain atp4, active compounds read low 0.942 | S. cerevisiae deletion strains, locus YPL106C, strain sse1, active compounds read low 1 | S. cerevisiae deletion strains, locus YPL240C, strain hsp82, active compounds read low 0.985 | S. cerevisiae deletion strains, locus YPL241C, strain CIN2, active compounds read low 1 | S. cerevisiae deletion strains, locus YPL256C, strain CLN2, active compounds read low 0.971 | S. cerevisiae deletion strains, locus YPR119W, strain clb2, active compounds read low 0.991 | S. cerevisiae deletion strains, locus YPR141C, strain kar3, active compounds read low 0.977 | S. cerevisiae deletion strains, locus YPR163C, strain tif3, active compounds read low 0.97 | S. cerevisiae deletion strains, locus YPR167C, strain met16, active compounds read low 0.978 | S. cerevisiae deletion strains, strain wtn01, active compounds read low 0.948 | S. cerevisiae strains, strain wild type, active compounds read low 0.994
